Measured values taken from ChEMBL document CHEMBL3988442, “University of Dundee, Small-Polar-MMV Screening Library” (2021).
About 13,000 (27%) of roughly 48,000 compounds showed an effect of 50% or more. This is one part of the list.

What follows are molecules tested on Wolbachia pipientis (assay: Anti-Wolbachia Cell-Based Screen). Conditions: 5 µM.
Format: functional
Set-up: scale not given: in the data most compounds retested in dose-response had high values

Row | SMILES | Percent Effect [%]
1 | COc1ccc(C(=O)NCc2ccon2)cc1F | -47.25
2 | CN(C)C(=O)CCC(=O)NCc1cccnc1-n1cnc2ccccc21 | -4.725
3 | CN1N=C(C(=O)N2CCCCC2)S(=O)(=O)c2ccccc21 | 9.429
4 | O=C1CC2(CCN(Cc3ccc(C(F)(F)F)nc3)CC2)CN1 | -10.7
5 | Cc1noc(C(C)C)c1C(=O)NCC(c1ccsc1)N(C)C (stereo unspecified) | -2.505
6 | Cc1ccccc1-c1cc(C(=O)N2CCn3c(C)nnc3C2)[nH]n1 | -2.104
7 | Cc1ccc(CNC(=O)Cn2c(=O)c3cccnc3n2C)cc1F | 105.8
8 | O=S(=O)(NCC1COCCO1)c1ccc(C2CCCCC2)cc1 (stereo unspecified) | -20.85
9 | Cc1ccc(CN2CCCC(c3nnc(CN4CCCC4)n3C)C2)s1 (stereo unspecified) | 10.41
10 | O=C(CCc1ccccc1F)NS(=O)(=O)c1ccc2c(c1)OCCCO2 | 3.529
11 | Cc1ccoc1C(=O)N1CCc2ccc(=O)n(CCN(C)C)c2CC1.O=C(O)C(F)(F)F | 99.37
12 | COc1c(CNCC(O)c2ccc(C)cc2)c(C(C)C)nn1C (stereo unspecified) | 85.73
13 | CCC(=O)N1CSCC1C(=O)Nc1ccccc1-c1cccs1 (stereo unspecified) | -5.499
14 | O=C(O)C(F)(F)F.O=C(O)C(F)(F)F.O=C(O)CN1CCCC2(CCN2Cc2cccc(F)c2)C1 (stereo unspecified) | 109.4
15 | CS(=O)(=O)CCC(=O)Nc1cnn(-c2ccccc2Cl)c1 | 3.918
16 | Cc1cc(F)ccc1CNCCn1cccn1 | -2.042
17 | Cc1cc(CNc2cncc(C(=O)N(C)C)n2)c2[nH]c(C)c(C)c2c1 | 5.027
18 | Cc1cnn(CC(=O)N2CCCN(c3ncccc3C#N)CC2)c1 | 99.25
19 | Cc1ccc(NC2CCCN(CCc3ccccc3)C2)nn1 (stereo unspecified) | 81.81
20 | CCN1CC(C(=O)N2CCc3cc(C(N)=O)n(C)c3C2)CC1=O (stereo unspecified) | 10.03
21 | FC(F)(F)c1n[nH]c2c1CN(CCc1ccccn1)CC2 | -4.323
22 | CCn1ccnc1CN(C)Cc1nc(Cc2ccccc2F)no1 | -2.902
23 | CN(C)c1cc2c(nn1)CCN(C(=O)c1cc3c(s1)CCC3)C2 | 9.509
24 | O=C(c1cnccn1)N1CCCC(Cn2cc(C3CCCC3)nn2)C1 (stereo unspecified) | -14.19
25 | Cn1ccnc1CN1CCC2(CC1)CN(c1ccccc1)C(=O)CO2.O=C(O)C(F)(F)F | -5.115
26 | CC(C)C(=O)N1CCC2(CC1)NC(=O)[C@H]1CN(Cc3cccnc3)C[C@H]12 | -21.16

Row | SMILES | Percent Effect [%]
27 | Cc1cc(NCCCNS(C)(=O)=O)nc2ccccc12 | -15.92
28 | CCC1(CO)CCN(C(=O)c2cc(COc3ccccc3F)[nH]n2)CC1 | 118.9
29 | O=C(CS(=O)(=O)CC1CCCCC1)NC1CCCCNC1=O (stereo unspecified) | -2.84
30 | Cc1noc(C)c1C(=O)NCc1cc[nH]n1 | -8.617
31 | O=C(NCCn1ccnc1)N1CCN(Cc2ccsc2)CC1 | 102.5
32 | CN(C)CCNC(=O)C1Cc2nc(-c3ccsc3)sc2N1CC1CC1.O=C(O)C(F)(F)F (stereo unspecified) | 106.6
33 | CCc1cc(O)nc(C2CCCN2C(=O)COC)n1 (stereo unspecified) | 126
34 | OC1CCCOC12CCN(c1ncccn1)CC2 (stereo unspecified) | 8.98
35 | CCn1cc(CN2CCCC2c2nc(-c3ccccc3)no2)cc1C#N (stereo unspecified) | -29.44
36 | O=S(=O)(C1CC1)N1CCc2ncnc(N3CCOCC3)c2CC1 | 100.4
37 | COCCNC(=O)NCc1cc(-c2cccs2)n(C2CCCC2)n1 | 108.7
38 | O=C(N[C@H]1CN(Cc2ccsc2)[C@@H]2CCCO[C@H]12)C1CC1.O=C(O)C(F)(F)F | 106.9
39 | N#Cc1cccc(OCC(=O)N(Cc2ccncc2)C2CC2)c1 | -1.497
40 | COc1cccc2ccc(CN3CCN(c4ncccn4)CC3)nc12 | -3.273
41 | CCOc1ncc(NC(=O)c2ccccn2)c(OCC)n1 | 0.09854
42 | O=C1NC(c2ccccc2)=N[C@@]12CC[C@@H]1CN(Cc3ccco3)C[C@@H]12 | 9.656
43 | c1ccc(-c2cnc(CN3CCn4c(nnc4C4CC4)C3)o2)cc1 | -9.736
44 | Cn1nnc2c1C(COCC1CC1)CN(C(=O)C1=CCCC1)C2 (stereo unspecified) | -1.372
45 | CCc1noc(CNc2nc(-c3cccnc3)nc3c2CCNCC3)n1 | 3.724
46 | Cn1ccnc1CN1CCC2(CC1)CC(Nc1ccccn1)CO2 (stereo unspecified) | -5.655
47 | Cc1ccc2nc(CN(C)Cc3ccc(C)o3)cc(=O)n2c1 | 4.444
48 | CCC(CC)c1cc(CNC(=O)N2CCCC(c3ncc[nH]3)C2)on1 (stereo unspecified) | -2.928
49 | O=C(Cc1ccc(F)cc1)NCCNc1cc(N2CCCC2)ncn1 | 80.33
50 | O=C(Nc1cc(Cl)ccc1Cl)NC1CCN(C2CCOC2)CC1 (stereo unspecified) | -16.63
51 | O=C1CN(CC[C@@H](O)c2ccccc2)CCN1c1ccccc1Cl | -4.837
